Source: PubChem BioAssay (National Center for Advancing Translational Sciences (NCATS))
AmpC detergent – inhibitors of E. coli AmpC beta-lactamase with detergent; AmpC hydrolysis of nitrocefin, absorbance 480 nm, 0.01% Triton; actives 0.041% (n = 370,000); Potency, µM (top dose mostly 114 µM), for inactives: top-dose activity change, negative = inhibition, usual class: inhibitors; P00811;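 also: potency is read from the fitted curve at half-maximal effect; 0% = no-compound wells and -100% = no-enzyme wells; nearly all actives have a fitted effect of over 25% in size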
Target sequence (P00811 whole entry, looked up): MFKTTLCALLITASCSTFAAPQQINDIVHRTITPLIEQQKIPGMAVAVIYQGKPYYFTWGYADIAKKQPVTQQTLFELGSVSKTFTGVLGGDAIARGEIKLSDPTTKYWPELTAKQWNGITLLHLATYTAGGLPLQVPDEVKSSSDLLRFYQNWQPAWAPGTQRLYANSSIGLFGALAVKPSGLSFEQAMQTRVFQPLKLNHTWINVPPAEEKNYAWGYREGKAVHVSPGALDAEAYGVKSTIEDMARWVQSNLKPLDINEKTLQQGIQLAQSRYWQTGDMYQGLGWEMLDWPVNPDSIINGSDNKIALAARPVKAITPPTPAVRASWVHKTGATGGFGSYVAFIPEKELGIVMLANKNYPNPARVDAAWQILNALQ
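AmpC (5.3 nM in the dispensed reagent) in 20 mM phosphate pH 7.0 with 0.01% (detergent screen) or 0.0001% Triton X-100 was preincubated with compounds for 15 min at room temperature. Nitrocefin was then added from an 800 uM solution, and hydrolysis was followed at 480 nm.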
NS1 function inh – influenza NS1 inhibition; Potency, µM (top dose mostly 46.1 µM), inactives show at the highest dose activity, positive = more growth; actives 0.4% (n = 270,000); calls by dose curve; also: potency is read from the fitted curve at half-maximal effect; actives are rising curves; nearly all actives have a fitted effect of over 50% in size
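Compounds were scored for reversing the slow growth caused by influenza A NS1 in S. cerevisiae, measured by optical density at 600 nm. Assay medium contained 2% galactose at pH 6.0; NS1-free yeast of the same strain were the positive control.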
Shiga toxin inh – blocks Shiga toxin action in Vero cells. Vero cells, Shiga toxin protein synthesis inhibition reporter. inhibition, % at 38.7 µM. actives 9.2% (n = 290,000); in the data active = inhibition mostly above about 28%, no sharp cut-off; inactive = mostly below about 43%; also: 0% is about no effect
AmpC no deterg – inhibitors of E. coli AmpC beta-lactamase without detergent | P00811 | AmpC nitrocefin hydrolysis, absorbance 480 nm, 0.0001% Triton | Potency, µM (series often up to 57.1 µM), without a hit: at the highest dose activity change, negative = inhibition, hits mostly inhibitors | actives 0.52% (n = 330,000);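 also: potency is read from the fitted curve at half-maximal effect; plate controls were no compound for no effect and no enzyme for full effect; nearly all actives have a fitted effect of over 20% in size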
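20 mM phosphate pH 7.0 + 0.01% (detergent screen) or 0.0001% Triton X-100; 5.3 nM AmpC reagent; cpd preinc 15 min RT; nitrocefin (800 uM stock) to start; A480 q20 s × 4 min; Activity was normalised to no-enzyme and no-compound control wells.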
Cycloheximide cs – counter-screen hit for Shiga toxin inhibitors, cycloheximide | AID 2314 | actives 12% (n = 300,000) | max response, % | cell reporter, cycloheximide protein synthesis inhibition counterscreen; in the data active = max response mostly above about 13%, no sharp cut-off; inactive = mostly below about 14%; also: read at 38.3 µM for the half of the compounds with a filed dose; 0% is about no effect
The depositor's hits bear a star. Only a selection was taken, and hits are over-represented in it overall. Unless noted, calls follow the shape of the dose curve; as a rule, active = well fitted curve in the direction sought with a large enough effect; inconclusive = small, poorly fitted or top-dose-only effect, or another doubt; inactive = no such curve, though single readings can be large; an effect the other way counts as inactive or inconclusive.

O=C1CCCCCN1Cc1nnc(SCc2nc3ccccc3s2)n1-c1ccccn1 was read as AmpC detergent 1%, NS1 function inh -1%, Shiga toxin inh 92*, AmpC no deterg 13% and Cycloheximide cs 74*.
For COCc1ccc([C@@H]2C[C@H]3CN(Cc4ccccc4C)C(=O)[C@]34CCCN24)o1 the results were AmpC detergent 4%, NS1 function inh 0%, Shiga toxin inh 32*, AmpC no deterg 61% and Cycloheximide cs 21*.
COc1cc(/C=C/C(=O)OC2CC3CCC2(C)C3(C)C)ccc1O (stereo unspecified) was read as AmpC detergent 0%, NS1 function inh -86%, Shiga toxin inh 23, AmpC no deterg -12% and Cycloheximide cs 14*.
For COc1ccc(C(=O)Nc2ccc(Cl)cn2)cc1Cl the results were AmpC detergent -13%, NS1 function inh -18%, Shiga toxin inh 79*, AmpC no deterg -19% and Cycloheximide cs 50*.
CCc1nc2cccnc2n1-c1ccc(CC(=O)NCCOC)cc1 was read as AmpC detergent -4%, NS1 function inh 4%, Shiga toxin inh 4, AmpC no deterg -3% and Cycloheximide cs 9.
Screening Cc1ccc(C(=O)Nc2sc3c(c2C(=O)O)CCCCC3)o1 returned AmpC detergent -14%, NS1 function inh -41%, Shiga toxin inh 54*, AmpC no deterg 0% and Cycloheximide cs 37*.
Screening C=CCc1c(C)nc(-c2ccccc2)nc1N/N=C(\C)c1ccc(N)cc1 returned AmpC detergent -2%, NS1 function inh 2%, Shiga toxin inh 28, AmpC no deterg -19% and Cycloheximide cs 10.
For COCC(=O)Nc1ccc(C(C)C)cc1 the results were AmpC detergent 1%, NS1 function inh 7%, Shiga toxin inh 110*, AmpC no deterg -1% and Cycloheximide cs 37*.
Screening CCCOc1cccc(C(=O)Nc2ccc(-c3nc4ccccc4s3)c(Cl)c2)c1 returned AmpC detergent -2%.
Screening C/C(O)=C(/C#N)c1nc2ccccc2[nH]1 returned AmpC detergent 2%, NS1 function inh -10%, Shiga toxin inh -4, AmpC no deterg -2% and Cycloheximide cs -1.
COCc1cc(O)c(O)c(O)c1-c1c(COC)cc(O)c(O)c1O was read as Shiga toxin inh -5 and Cycloheximide cs 0.
For CCc1nc(N2CCC3(CC2)OCCO3)c2nnn(Cc3ccccc3)c2n1 the results were AmpC detergent 0%, Shiga toxin inh -2, AmpC no deterg 70% and Cycloheximide cs 1.
O=C(NC(=S)NCc1ccco1)c1ccccc1 was read as AmpC detergent 2%, NS1 function inh 2%, Shiga toxin inh -4, AmpC no deterg -44% and Cycloheximide cs -2.
For CCOC(=O)c1cnc(N(C)C)nc1SC(=N)N the results were NS1 function inh -3%.
`Cc1ccc(NC(=O)Nc2ccc3c(c2)CCC3)c(C)c1` gave AmpC detergent 3%, NS1 function inh 8%, Shiga toxin inh 1, AmpC no deterg -14% and Cycloheximide cs 6.
Cc1ccc(C(=O)C(C(=O)/C=C/c2ccccc2)=C2SCCCS2)cc1 was read as AmpC detergent inconclusive, NS1 function inh inconclusive, Shiga toxin inh 40, AmpC no deterg -20% and Cycloheximide cs 20*.
`O=C(Nc1cccc(Br)c1)c1ccc(CN2CCc3ccccc3C2)cc1` gave AmpC detergent -14%, NS1 function inh -69%, Shiga toxin inh 19, AmpC no deterg -27% and Cycloheximide cs 17*.
Screening CCc1nnc(NC(=O)c2cc3ccccc3oc2=O)s1 returned AmpC detergent 2%, NS1 function inh -12%, Shiga toxin inh -3, AmpC no deterg -13% and Cycloheximide cs 11*.
`COc1ccccc1CN(C)C(=O)CN1CCN(S(=O)(=O)c2ccc3c(c2)OCCCO3)CC1` gave AmpC detergent -16% and AmpC no deterg 155%.
CCc1nnc(SC(CC)C(=O)NCCOC)c2cc3occc3n12 (stereo unspecified) was read as AmpC detergent -6%.
Screening Cn1c(C(=O)NCCc2c[nH]c3ccccc23)cc2sccc21 returned AmpC detergent 0%, NS1 function inh -40%, Shiga toxin inh 89*, AmpC no deterg -39% and Cycloheximide cs 82*.
`Cc1nc(C)c(-c2csc(NCc3ccccc3)n2)s1` gave AmpC detergent inconclusive, NS1 function inh -40%, Shiga toxin inh 31, AmpC no deterg 29% and Cycloheximide cs 33*.
`CCCCC(=O)NC(=S)Nc1ccc(S(=O)(=O)N2CCCC2)cc1` gave AmpC detergent -11%, NS1 function inh 9%, Shiga toxin inh -10, AmpC no deterg 13µM* and Cycloheximide cs -6.
Screening COc1cc(/C=N/NC(=O)c2nonc2N)cc(OC)c1OC returned AmpC detergent 1%, Shiga toxin inh 87*, AmpC no deterg -19% and Cycloheximide cs 32*.
Screening CCOC(=O)c1cccc(NC(=O)/C=C/c2ccc([N+](=O)[O-])cc2)c1 returned AmpC detergent -3%, NS1 function inh 11%, Shiga toxin inh -7, AmpC no deterg -21% and Cycloheximide cs 7.
For Cc1ccc(NC(=O)C2C3/C=C\CCCCC32)cc1C (stereo unspecified) the results were AmpC detergent inconclusive, NS1 function inh 8%, Shiga toxin inh 130, AmpC no deterg -15% and Cycloheximide cs 37*.
For Cc1cc(-c2c(C)[nH]n(-c3ccc(Cl)cc3)c2=O)n[nH]1 the results were AmpC detergent 0%, NS1 function inh -186%, Shiga toxin inh 30, AmpC no deterg -34% and Cycloheximide cs 27*.
`O=C(O)c1cccc(N=C2NC(=O)C(CO)(CO)S2)c1` gave AmpC detergent inconclusive, NS1 function inh 3%, AmpC no deterg -6% and Cycloheximide cs 2.
Screening COc1ccc2oc(-c3ccccc3)c(C(=O)O)c2c1 returned AmpC detergent 5%, NS1 function inh -49%, Shiga toxin inh 8, AmpC no deterg -10% and Cycloheximide cs -6.
Screening CCCc1nnc(NC(=O)CSc2nc3ccccc3[nH]2)s1 returned AmpC detergent 2%, Shiga toxin inh 44*, AmpC no deterg -43% and Cycloheximide cs 19*.
N/C(Cc1ccc(Cl)cc1)=N\OC(=O)c1ccc2ccccc2c1 was read as AmpC detergent inconclusive, NS1 function inh -60%, Shiga toxin inh 5, AmpC no deterg -26% and Cycloheximide cs 9.
Cc1cc(NC(=O)c2n[nH]c(=O)c3ccccc23)ccc1Br was read as AmpC detergent 8%, NS1 function inh 5%, Shiga toxin inh 17, AmpC no deterg -15% and Cycloheximide cs -1.
`COCC(=O)Nc1cc(C(=O)NCCc2ccccc2)ccc1Cl` gave AmpC detergent 1%, NS1 function inh -10%, Shiga toxin inh 74*, AmpC no deterg 8% and Cycloheximide cs 86*.
For CCOC(=O)c1sc(NC(=O)c2ccc(Cl)s2)cc1C the results were AmpC detergent inconclusive, NS1 function inh -105%, Shiga toxin inh 56*, AmpC no deterg -17% and Cycloheximide cs 39*.
`NS(=O)(=O)c1ccc(N/N=C/c2cn(-c3ccccc3)nc2-c2cccs2)c([N+](=O)[O-])c1` gave AmpC detergent inconclusive, NS1 function inh 13%, Shiga toxin inh 7, AmpC no deterg -24% and Cycloheximide cs 6.
